According to PubChem BioAssay (NCI):
Compounds without any hit were thinned out: in the full panel of roughly 83,000, 20% have a hit.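 Single-dose data. Exposure time 48 hours. Values below 10 considered active.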 Calls of active or inactive are those of the source.

Legend:
Experiment in all cases: NCI-60 one-dose screen, 48 h (100 = growth as untreated, 0 = no growth, -100 = all killed)
Conditions in all cases: 10 µM unless noted
DU-145 prostate = test system: DU-145 prostate
K-562 leukemia = test system: K-562 leukemia
MDA-MB-231 breast = test system: MDA-MB-231 breast
RXF 393 renal = test system: RXF 393 renal
SF-268 CNS = test system: SF-268 CNS
SF-295 CNS = test system: SF-295 CNS
SF-539 CNS = test system: SF-539 CNS
UACC-257 melanoma = test system: UACC-257 melanoma
M14 melanoma = test system: M14 melanoma
HCT-15 colon = test system: HCT-15 colon
HT29 colon = test system: HT29 colon
SNB-75 CNS = test system: SNB-75 CNS
SNB-19 CNS = test system: SNB-19 CNS
U251 CNS = test system: U251 CNS
PC-3 prostate = test system: PC-3 prostate
SK-MEL-5 melanoma = test system: SK-MEL-5 melanoma
UACC-62 melanoma = test system: UACC-62 melanoma
LOX IMVI melanoma = test system: LOX IMVI melanoma
SK-MEL-28 melanoma = test system: SK-MEL-28 melanoma
MALME-3M melanoma = test system: MALME-3M melanoma

Measured: growth

CN(C)CCCN=c1cc2c(=O)n(CCCN(C)C)c(=O)c3c(NCCCN(C)C)cc4c(O)n(CCCN(C)C)c(=O)c1c4c3-2
active: DU-145 prostate -40.7% | K-562 leukemia 6.48% | MDA-MB-231 breast -0.632% | RXF 393 renal -68.3% | SF-268 CNS 1.31% | SF-295 CNS -34.8% | SF-539 CNS -23% | UACC-257 melanoma -27.3% | M14 melanoma 3.47% | HT29 colon -42.2% | SNB-75 CNS -66.9% | U251 CNS 3.63% | SK-MEL-5 melanoma -82.4% | UACC-62 melanoma -49.3% | LOX IMVI melanoma -42.3% | SK-MEL-28 melanoma -48.6%
inactive: HCT-15 colon 13.7% | SNB-19 CNS 10.7% | PC-3 prostate 12.1%

COc1ccc(C2CC(c3ccc4c(c3)OCO4)=NN2C=O)cc1 (stereo not given)
inactive: DU-145 prostate 107% | K-562 leukemia 90.3% | MDA-MB-231 breast 84.2% | RXF 393 renal 100% | SF-268 CNS 108% | SF-295 CNS 113% | SF-539 CNS 98.8% | UACC-257 melanoma 110% | M14 melanoma 102% | HCT-15 colon 102% | HT29 colon 98% | SNB-75 CNS 76.4% | SNB-19 CNS 93.9% | U251 CNS 102% | PC-3 prostate 93.4% | SK-MEL-5 melanoma 95.9% | UACC-62 melanoma 82.1% | LOX IMVI melanoma 95.4% | SK-MEL-28 melanoma 107%

CSc1nc2nc3c(nc2c(=O)n1C)C(=O)c1ccccc1C3=O
active: DU-145 prostate -89.7% | MALME-3M melanoma -93% | MDA-MB-231 breast -4.27% | RXF 393 renal -79.3% | SF-268 CNS -17.9% | SF-295 CNS -93.4% | SF-539 CNS -99.8% | M14 melanoma -84.6% | HCT-15 colon -72.1% | HT29 colon -21.1% | SNB-75 CNS -98.3% | SNB-19 CNS -66.2% | PC-3 prostate -6.56% | SK-MEL-5 melanoma -96.4% | UACC-62 melanoma -68.2% | LOX IMVI melanoma -70.9% | SK-MEL-28 melanoma -60.7%

Cc1cccc2nnc(-c3ccccc3)n12
inactive: DU-145 prostate 124% | K-562 leukemia 100% | MDA-MB-231 breast 94.5% | RXF 393 renal 117% | SF-268 CNS 111% | SF-295 CNS 109% | SF-539 CNS 108% | UACC-257 melanoma 105% | M14 melanoma 102% | HCT-15 colon 101% | HT29 colon 106% | SNB-75 CNS 107% | SNB-19 CNS 97.1% | U251 CNS 108% | PC-3 prostate 104% | SK-MEL-5 melanoma 110% | UACC-62 melanoma 99.6% | LOX IMVI melanoma 99.4% | SK-MEL-28 melanoma 112%

C[N+]1(C)C2CC[C@@H]1CC(OC(=O)C(O)c1ccccc1)C2 (stereo not given in full)
inactive: DU-145 prostate 127% | MALME-3M melanoma 94.1% | MDA-MB-231 breast 107% | RXF 393 renal 111% | SF-268 CNS 114% | SF-295 CNS 104% | SF-539 CNS 108% | UACC-257 melanoma 110% | M14 melanoma 105% | HCT-15 colon 105% | HT29 colon 103% | SNB-75 CNS 99% | SNB-19 CNS 110% | U251 CNS 98.5% | PC-3 prostate 99.5% | SK-MEL-5 melanoma 102% | UACC-62 melanoma 102% | LOX IMVI melanoma 102% | SK-MEL-28 melanoma 113%

CCC(=O)Nc1cc2c(cc1Cl)-c1ccccc1C2
inactive: DU-145 prostate 109% | K-562 leukemia 104% | MDA-MB-231 breast 74.5% | RXF 393 renal 102% | SF-268 CNS 84.3% | SF-295 CNS 121% | SF-539 CNS 94.3% | UACC-257 melanoma 96.6% | M14 melanoma 102% | HCT-15 colon 94.9% | HT29 colon 114% | SNB-75 CNS 83.1% | SNB-19 CNS 101% | U251 CNS 96.4% | PC-3 prostate 80.5% | SK-MEL-5 melanoma 93.5% | UACC-62 melanoma 84.8% | SK-MEL-28 melanoma 122%

Clc1ccc2c(c1)C(Br)c1cc(Cl)cc(Cl)c1-2 (stereo not given)
active: LOX IMVI melanoma 4.27%
inactive: DU-145 prostate 109% | MALME-3M melanoma 45.1% | MDA-MB-231 breast 75.6% | SF-268 CNS 98.3% | SF-295 CNS 101% | SF-539 CNS 81.6% | M14 melanoma 34.8% | HCT-15 colon 78.1% | HT29 colon 111% | SNB-75 CNS 73.5% | SNB-19 CNS 90.9% | U251 CNS 79.5% | PC-3 prostate 82.6% | SK-MEL-5 melanoma 51.2% | UACC-62 melanoma 66.1% | SK-MEL-28 melanoma 112%

O=C(N/N=C/c1cccc([N+](=O)[O-])c1)c1ccc(Br)o1
inactive: DU-145 prostate 103% | MALME-3M melanoma 115% | MDA-MB-231 breast 115% | RXF 393 renal 104% | SF-268 CNS 104% | SF-295 CNS 111% | SF-539 CNS 98.4% | M14 melanoma 99.8% | HCT-15 colon 127% | HT29 colon 105% | SNB-75 CNS 98.5% | SNB-19 CNS 83.5% | U251 CNS 110% | SK-MEL-5 melanoma 97.3% | UACC-62 melanoma 102% | LOX IMVI melanoma 112% | SK-MEL-28 melanoma 133%
